Calls of active or inactive are those of the source. How the source made its calls: active means hit-call score of the fitted dose curve at least 0.9, where 1 is the maximum; inactive means score below 0.9.
Columns and labels:
[1] = read-out: Vascular endothelial growth factor receptor 2 (Homo sapiens) (UniProt P35968); test: BSK_4H_VEGFRII: BioMAP Diversity Plus: 4H Assay for Vascular endothelial growth factor receptor 2 (VEGFR2) Biomarker Activity (AID 2283031); details: primary human endothelial cells (HUVEC); actives raise or lower the signal
Outline: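 VEGFRII levels on human vascular endothelial primary cells were determined by ELISA at 24 hours post-dosing, with gain- or loss-of-signal fitted against DMSO controls.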

[2] = read-out: Human Leukocyte Antigen - DR isotype (HLADR), HLA-DRA (gene 3122); test: BSK_BE3C_HLADR: BioMAP Diversity Plus: BE3C Assay for Human Leukocyte Antigen - DR isotype (HLADR) Biomarker Activity (AID 2283032); details: primary human bronchial epithelial cells; actives raise or lower the signal
Outline: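 BioMAP BE3C format: human bronchial epithelium, 24 h compound treatment, ELISA detection of HLA-DR, with bidirectional analysis relative to DMSO.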

[3] = read-out: Vascular cell adhesion molecule 1 (VCAM1), VCAM1 (gene 7412); test: BSK_4H_VCAM1: BioMAP Diversity Plus: 4H Assay for Vascular cell adhesion molecule 1 (VCAM1) Biomarker Activity (AID 2283033); details: primary human endothelial cells (HUVEC); actives raise or lower the signal;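 further: cell-surface VCAM-1 protein measured by ELISA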
Outline: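 In this human endothelial (HUVEC) system, biomarker ELISA was run 24 h after compound addition, and total protein in parallel wells was assessed by SRB at 560 nm; DMSO served as negative control.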

[4] = read-out: Interferon-gamma inducible Protein 10 (IP10), CXCL10 (gene 3627); test: BSK_BE3C_IP10: BioMAP Diversity Plus: BE3C Assay for Interferon-gamma inducible Protein 10 (IP10) Biomarker Activity (AID 2283034); details: primary human bronchial epithelial cells; actives raise or lower the signal
Outline: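 BE3C cells (human bronchial epithelial, primary); 24 h exposure; ELISA for IP-10; DMSO-referenced bidirectional fit.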

[5] = read-out: Monokine induced gamma interferon (MIG), CXCL9 (gene 4283); test: BSK_BE3C_MIG: BioMAP Diversity Plus: BE3C Assay for Monokine induced gamma interferon (MIG) Biomarker Activity (AID 2283035); details: primary human bronchial epithelial cells; actives raise or lower the signal;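 further: MIG protein measured by ELISA in BE3C cultures after 24 h of dosing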
Outline: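 hu bronchial epithelial 1° cells, 24 h cpd; MIG by ELISA; bidirectional fit, DMSO = baseline.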

[6] = read-out: Transforming growth factor beta 1 (TGFb1), TGFB1 (gene 7040); test: BSK_BE3C_TGFb1: BioMAP Diversity Plus: BE3C Assay for Transforming growth factor beta 1 (TGFb1) Biomarker Activity (AID 2283036;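 further: TGF-b1 protein level measured by ELISA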); details: primary human bronchial epithelial cells; actives raise or lower the signal
Outline: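 TGF-b1 measured via ELISA, 24 h after chemical dosing of human bronchial epithelial cells (BE3C). Overt cytotoxicity assessed in parallel by SRB (0.1%, TCA-fixed, 560 nm); analysis bidirectional relative to DMSO.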

[7] = read-out: Plasminogen activator inhibitor-1 (PAI1), SERPINE1 (gene 5054); test: BSK_BE3C_PAI1: BioMAP Diversity Plus: BE3C Assay for Plasminogen activator inhibitor-1 (PAI1) Biomarker Activity (AID 2283037); details: primary human bronchial epithelial cells; actives raise or lower the signal
Outline: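 In this multiplexed primary-cell system, bronchial epithelial cells receive test chemical and are sampled at 24 h. PAI-1 is read by ELISA, with DMSO serving as negative control for bidirectional fitting.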

[8] = read-out: urokinase plasminogen activator (uPA), PLAU (gene 5328); test: BSK_BE3C_uPA: BioMAP Diversity Plus: BE3C Assay for urokinase plasminogen activator (uPA) Biomarker Activity (AID 2283038); details: primary human bronchial epithelial cells; actives raise or lower the signal;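 further: uPA protein level quantified by ELISA in cell cultures; uPA read one day after compound addition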
Outline: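 Measured by ELISA: uPA from human primary bronchial epithelial cells 24 h after chemical treatment. Values derive from bidirectional curve fitting with DMSO serving as negative control. Total protein by SRB staining in parallel wells flagged overt cytotoxicity.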

[9] = read-out: Urokinase-type plasminogen activator receptor (uPAR), PLAUR (gene 5329); test: BSK_BE3C_uPAR: BioMAP Diversity Plus: BE3C Assay for Urokinase-type plasminogen activator receptor (uPAR) Biomarker Activity (AID 2283039); details: primary human bronchial epithelial cells; actives raise or lower the signal;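 further: uPAR protein level measured by ELISA on the cells; cells exposed to compound for one day before measurement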
Outline: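 Chemically treated human bronchial epithelial cells (lung primary) are assayed for uPAR by ELISA after 24 h, with data fitted in both directions using DMSO as negative control.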

[10] = read-out: Interleukin-6 (IL6), IL6 (gene 3569); test: BSK_CASM3C_IL6: BioMAP Diversity Plus: CASM3C Assay for Interleukin-6 (IL6) Biomarker Activity for (AID 2283040); details: primary human coronary artery smooth muscle cells; actives raise or lower the signal
[11] = read-out: Tissue plasminogen activator (tPA), PLAT (gene 5327); test: BSK_BE3C_tPA: BioMAP Diversity Plus: BE3C Assay for Tissue plasminogen activator (tPA) Biomarker Activity (AID 2283041); details: primary human bronchial epithelial cells; actives raise or lower the signal;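 further: tPA level quantified by ELISA one day after compound addition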
Outline: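 Using human lung primary bronchial epithelial cells, tPA was measured by ELISA 24 h after dosing; data fitted relative to DMSO.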

[12] = read-out: Interleukin-8 (IL8), CXCL8 (gene 3576); test: BSK_CASM3C_IL8: BioMAP Diversity Plus: CASM3C Assay for Interleukin-8 (IL8) Biomarker Activity (AID 2283042); details: primary human coronary artery smooth muscle cells; actives raise or lower the signal;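 further: IL-8 protein level quantified by ELISA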
[13] = read-out: Human Leukocyte Antigen - DR isotype (HLADR), HLA-DRA (gene 3122); test: BSK_CASM3C_HLADR: BioMAP Diversity Plus: CASM3C Assay for Human Leukocyte Antigen - DR isotype (HLADR) Biomarker Activity (AID 2283043); details: primary human coronary artery smooth muscle cells; actives raise or lower the signal;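 further: cell-surface HLA-DR protein level quantified by ELISA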
[14] = read-out: Macrophage colony-stimulating factor (MCSF), CSF1 (gene 1435); test: BSK_CASM3C_MCSF: BioMAP Diversity Plus: CASM3C Assay for Macrophage colony-stimulating factor (MCSF) Biomarker Activity (AID 2283044); details: primary human coronary artery smooth muscle cells; actives raise or lower the signal;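 further: M-CSF protein amount quantified by ELISA after 24 h exposure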
[15] = read-out: Low-density lipoprotein receptor (LDLR), LDLR (gene 3949); test: BSK_CASM3C_LDLR: BioMAP Diversity Plus: CASM3C Assay for Low-density lipoprotein receptor (LDLR) Biomarker Activity (AID 2283045); details: primary human coronary artery smooth muscle cells; actives raise or lower the signal;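 further: LDLR protein level on the cell surface quantified by ELISA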
[16] = read-out: Monocyte Chemoattractant Protein-1 (MCP1), CCL2 (gene 6347); test: BSK_CASM3C_MCP1: BioMAP Diversity Plus: CASM3C Assay for Monocyte Chemoattractant Protein-1 (MCP1) Biomarker Activity (AID 2283046); details: primary human coronary artery smooth muscle cells; actives raise or lower the signal;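 further: MCP-1 level quantified by ELISA 24 h after dosing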
[17] = BSK_CASM3C_Proliferation: Cell Proliferation Assessment in the BioMAP Diversity Plus: CASM3C Assay (AID 2283047); details: primary human coronary artery smooth muscle cells;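 further: sulforhodamine B total protein stain as relative cell number at 560 nm; sub-confluent cells exposed 48 h before staining; fitted both ways against DMSO so gain or loss of cell number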
[18] = read-out: Monokine induced gamma interferon (MIG), CXCL9 (gene 4283); test: BSK_CASM3C_MIG: BioMAP Diversity Plus: CASM3C Assay for Monokine induced gamma interferon (MIG) Biomarker Activity (AID 2283048); details: primary human coronary artery smooth muscle cells; actives raise or lower the signal;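 further: MIG protein level measured by ELISA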
[19] = read-out: serum amyloid A (SAA), SAA1 (gene 6288); test: BSK_CASM3C_SAA: BioMAP Diversity Plus: CASM3C Assay for serum amyloid A (SAA) Biomarker Activity (AID 2283049); details: primary human coronary artery smooth muscle cells; actives raise or lower the signal;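 further: SAA protein level quantified by ELISA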
[20] = BSK_CASM3C_SRB: Viability Assessment in the BioMAP Diversity Plus: CASM3C Assay (AID 2283050); details: primary human coronary artery smooth muscle cells;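 further: total protein by SRB staining as cytotoxicity measure in parallel cultures; cells exposed to compound for 24 h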

Measured: AC50

Cc1ccc(N)cc1
inactive: all assays above

CC(C)(C)OOC(C)(C)CCC(C)(C)OOC(C)(C)C
inactive: all assays above

Nc1ccc([N+](=O)[O-])cc1
inactive: all assays above

CCOc1cccc(C2(N3CCN(c4ccccc4)CC3)CCC(C)CC2)c1 (stereo not given)
inactive: all assays above

O=[N+]([O-])c1ccc(Oc2ccc(Cl)cc2Cl)cc1
active: [2] 20 µM
inactive: all other assays above

CCN(CC)N=O
inactive: all assays above

Source: PubChem BioAssay (EPA / NIEHS)
